Source: PubChem BioAssay AID743279 (National Center for Advancing Translational Sciences (NCATS), 2014)
Where “and” joins values, the source holds several entries; their conditions need not be identical. Equal entries are not always repeated. Hit rate of the full screen: of about 360,000 compounds, about 17,000 (4.7%) were called active. About 5% were inconclusive and are not listed. Rule as the data show it: active = activity change below about -50%; inconclusive = mostly about -30% to -49%; inactive = weaker than that. The list comes from a sample in which actives are over-represented; it also holds similar structures and randomly drawn compounds.

Experiment: qHTS for Inhibitors of Inflammasome Signaling: IL-1-beta AlphaLISA Primary Screen
Settings: THP-1 LPS/ATP IL-1B secretion, 16 h; at 57.5 µM, active compounds read low
In short: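 THP-1 cells pretreated 1 hr with compounds (up to 57.5 uM final), then stimulated with LPS (250 ng/mL final) plus ATP (1.25 mM final); secreted IL-1B measured by AlphaLISA after 16 hr, decreased signal indicating inhibition.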
% is scaled to controls: 0 for no effect and ±100 for the full control effect.

Structure (SMILES) | activity change
COC(=O)N(NC(=O)C(O)(C(C)C)C(C)C)c1ccccc1 | 12.9% (inactive)
NC1=NC(=O)C2(COC(c3ccccc3Cl)OC2)S1 (configuration not stated) | -5.39% (inactive)
CC(=O)NC(CC(=O)Nc1nc(-c2ccccc2)c(C(C)=O)s1)c1ccccc1 (configuration not stated) | -10.6% (inactive)
COc1cccc(C(O)c2nc(-c3ccc(C)c(C)c3)cs2)c1 (configuration not stated) | 27% (inactive)
CCc1c(C)nc2c(OC)cccc2c1Cl | -3.94% (inactive)
CCOc1ccc2nc(N3CCCN(C(=O)Nc4ccccc4C)CC3)c(C#N)cc2c1 | -14.3% (inactive)
Cc1nccn1-c1ccc(NC(=O)[C@H]2O[C@@H](n3ccc(=O)[nH]c3=O)[C@H](O)[C@@H]2O)cc1 | 20.2% (inactive)
CCCCCCNC(=O)O[C@]12C[C@@H](C(=O)OC)[C@@H](C(=O)OC)C[C@@]1(O)CN(S(=O)(=O)c1ccc(C)cc1)C2 | 11.6% (inactive)
CC(=O)c1cccc(-c2cnc3c(NC=O)cc(-c4ccc(N5CCN(C)CC5)cc4)cn23)c1 | 108% (inactive)
Cc1ccsc1/C=C1\SC(N2CCOCC2)=NC1=O | -26% (inactive)
CCCCNC(=O)CN1C(=O)NC(Cc2ccccc2)(Cc2ccccc2)C1=O | 4.67% (inactive)
Cc1c(NC(=O)c2cc(-c3ccc(Br)cc3)on2)c(=O)n(-c2ccccc2)n1C | -16.8% (inactive)
CCCCNC(=O)C[C@@H]1C[C@@]2(C(=O)OCC)CCC=C2N(Cc2ccco2)C1=O | 14.5% (inactive)
CCCCN(C=O)c1c(CC)nc2c(OCc3ccccc3C(=O)OC)cccn12 | 0% (inactive)
Cc1ccc(CNC(=O)C(=O)c2cn(CC(=O)N3CCOCC3)c3ccccc23)cc1 | -24.4% (inactive)
COCCNc1ccc(-c2n[nH]c(=O)c3ccccc23)cc1[N+](=O)[O-] | 20.3% (inactive)
CCCCn1c(N)c(N(CCOC)C(=O)c2sc3ccccc3c2Cl)c(=O)[nH]c1=O | -21.6% (inactive)
C[C@H]1CN([C@@H](C)CO)C(=O)c2cc(-c3cccc(F)c3)cnc2O[C@@H]1CN(C)S(C)(=O)=O | 7.01% (inactive)
CC(C)(C)OC(=O)N1CCN(C(=O)c2[nH]c(C(F)(F)F)nc2-c2ccccc2)CC1 | 13.4% (inactive)
Cc1cccc(C(=O)C(O)(c2ccccc2)C2CCCCC2=O)c1 (configuration not stated) | 16.6% (inactive)
Cn1c(CNC(=O)c2ccco2)nnc1SCC(=O)N1CCN(c2ccccc2)CC1 | 52% (inactive)
CC1CCC(C(C)C)C(=O)/C1=C\c1ccc(NC(=O)CCC(=O)O)cc1 (configuration not stated) | 0% (inactive)
CSc1ccc(CN2C(=O)NC3(CCCCCC3)C2=O)cc1 | -60.4% (active)

Structure (SMILES) | activity change
CSCCC(NC(=O)c1ccco1)C(=O)NCCc1ccc(F)cc1 (configuration not stated) | -9.3% (inactive)
CC(NC(=O)COC(=O)Cn1cc(C(F)(F)F)ccc1=O)c1ccccc1 (configuration not stated) | -0.662% (inactive)
COCCNC(=O)CSc1nc2sccc2c(=O)n1-c1ccccc1 | 14% (inactive)
Cn1c(N)cc(=O)n(C)c1=S | 19% (inactive)
CCOC(=O)C(=CNc1cccc(C)n1)C(=O)OCC | 16.2% (inactive)
CC(=O)NC(Cc1c[nH]c2ccccc12)C(=O)NCCc1ccccc1 (configuration not stated) | -9.89% (inactive)
Cc1noc(C)c1C(=O)N1CCC1(C)C(=O)NS(=O)(=O)c1ccc(C#N)cc1 (configuration not stated) | -5.56% (inactive)
NS(=O)(=O)c1ccc(CNC(=O)c2cccc(S(=O)(=O)N3CCc4ccccc43)c2)cc1 | -11.1% (inactive)
CCOC(=O)N1CCN(C(c2ccnc3ccccc23)c2nnnn2-c2c(C)cccc2C)CC1 (configuration not stated) | -14.1% (inactive)
CCc1nc2ccc(C(=O)N3CCN(S(=O)(=O)CC)CC3)cn2c1N(C=O)CCC(C)C | 36.3% (inactive)
COc1cc2c(C(=O)N3CCN(C)CC3)c(CSc3ccccc3)n(C)c2cc1Br | -60.2% (active)
CCOc1ccc(CN2CCCN(C)CC2)cc1 | 14.6% (inactive)
COC(=O)c1ccc2nc(C3CCCCC3)c(Cc3cccc(F)c3)n2c1 | 20.9% (inactive)
CC1=C(C(=O)N(C)C)CC(CC(=O)NCCc2ccccn2)C(=O)N1CCC1=CCCCC1 (configuration not stated) | -20.1% (inactive)
C/C(=N\Nc1ccc(Cl)nn1)c1ccccc1O | -63.2% (active)
Cc1cnc(NC(=O)C2CCCC2)s1 | -15.9% (inactive)
COC(C/C=C/C(=O)[C@@H](C)OCc1ccccc1)OC | -95.4% (active)
COc1cccc(/C=C/C(=O)OCC(=O)N2CCN(c3ccccc3)CC2)c1 | -25.8% (inactive)
CCOc1ccc(C(=O)CCC(=O)Nc2ccncc2)cc1 | 2.33% (inactive)
Cc1ccccc1OS(=O)(=O)c1cccc([N+](=O)[O-])c1 | 27.3% (inactive)
Cc1[nH]c2ccccc2c1/C=C(/C#N)C(=O)NC(C)C | -99.8% (active)
Cc1ccc(-c2noc(CSc3nnc(-c4ccncc4)n3-c3ccc(F)cc3)n2)cc1 | -15.2% (inactive)
CC(C)(C)CC(=O)Nc1nc(C(N)Cc2ccc(C(F)(F)F)cc2)cs1 (configuration not stated) | -83.8% (active)

Structure (SMILES) | activity change
COc1ccccc1C(=O)Nc1ccc(NC(=O)c2ccco2)c(C)c1 | -55.2% (active)
CC(C)C[C@H](NC(=O)Nc1cccc(C(F)(F)F)c1)C(=O)O | 34.5% (inactive)
CCCCCCCCn1c2c(c(=N)c3c1CCC3)CCCC2 | -89.8% (active)
COc1ccc(-c2nc3cnccn3c2NC2CCCCC2)cc1-c1cccc(Cl)c1 | -76.6% (active) and -52.7% (active)
Cc1nn(Cc2ccc(Cl)cc2)c(Cl)c1/C=N/NC(=O)CNc1ccccc1F | -13.7% (inactive)
Oc1ccc2ccccc2c1N=Nc1nccs1 | -98.3% (active)
CSc1ncnc2c1ncn2CCCNCc1cccs1 | 19.3% (inactive)
CCN(C(=O)COc1ccc(C(=O)c2ccccc2)cc1)c1ccccc1 | -69.8% (active)
COc1cc(/C=N/O)cc(Br)c1OS(=O)(=O)c1ccc(C)cc1 | -4.12% (inactive)
CC(O)(c1cccc(F)c1)c1nc(-c2ccc3c(c2)OCO3)cs1 (configuration not stated) | 16% (inactive)
Cc1cc(C(C)(C)C)cc(S(=O)(=O)Nc2ccc(C(=O)O)cc2)c1C | 0% (inactive)
CCOc1ccc(CC(=O)NC2CCN(Cc3ccccc3)CC2)cc1 | 0% (inactive)
Cc1nc2ccccc2c(=O)n1NC(=O)c1ccc(Cl)c([N+](=O)[O-])c1 | -60.1% (active)
CCC(=O)NCc1cc(-c2nn(C)c(=O)c3ccccc23)ccc1OC | -12.6% (inactive)
CC(=O)Nc1ccc(NC(=O)COc2ccc(S(=O)(=O)NC(C)c3ccccc3)cc2)cc1 (configuration not stated) | 18.3% (inactive)
COc1c(O)cccc1-c1nnn(CCC(=O)OCC(=O)c2ccccc2)n1 | 14.4% (inactive)
COc1ccc([C@H]2N[C@]3(CCCN(Cc4ccco4)C3=O)[C@H]3C(=O)N(C)C(=O)[C@@H]23)cc1 | -4.35% (inactive)
COc1c(F)c(F)c(-c2csc(N)n2)c(F)c1F | -14.1% (inactive)
CN1C(c2ccc(F)cc2)=CS/C1=C(/C#N)c1nnc2n1-c1ccccc1SC2 | -68.6% (active)
O=C(Nc1ccccc1F)c1ccccc1-c1ccc(C(F)(F)F)cc1 | 9.12% (inactive)
Cc1ccc(C(=O)NNC(=O)OC(C)(C)C)c(Cl)c1 | -7.82% (inactive)
COc1cccc(C(O)c2ncc(-c3ccc4ccccc4c3)[nH]2)c1 (configuration not stated) | 18.2% (inactive)
COc1ccc(C2CC(c3cccs3)=NN2C(=O)CSc2nnc(N)s2)cc1OC (configuration not stated) | -61.5% (active)

Structure (SMILES) | activity change
O=C(COC(=O)/C=C/c1ccc(Cl)cc1)NC1CCS(=O)(=O)C1 (configuration not stated) | 1.68% (inactive)
COc1cc(/C=C/C(=O)OCC(=O)Nc2cccc(Oc3ccccc3)c2)ccc1O | 15.2% (inactive)
COc1ccc(C2OC(CCc3ccccc3)Cc3[nH]c(=S)[nH]c(=O)c32)cc1 (configuration not stated) | -10.2% (inactive)
COc1cc(CC(=O)Nc2nc(-c3ccc(F)c(F)c3)cs2)cc(OC)c1OC | -57% (active)
CCCC[C@@H]1CN=C(N)N1CCCC | 15.9% (inactive)
COc1ccc(NC(=O)CSc2nnc(-c3ccccc3F)n2C2CC2)cc1S(N)(=O)=O | 15.5% (inactive)
CC(=O)N1CCN(C(=O)c2cc(-c3ccc(C)o3)nc3ccccc23)CC1 | 23.1% (inactive)
COc1ccc(C(=O)COC(=O)CN2C(=O)C3CC=CCC3C2=O)c(OC)c1 (configuration not stated) | -15.2% (inactive)
CC1(C)C=Cc2c(ccc3c2OC[C@@H](c2ccc(O)cc2O)C3)O1 | -13.2% (inactive)
COc1cccc(NC(=O)C2(C)CCN2C(=O)CCC2CCCC2)c1 (configuration not stated) | 12.2% (inactive)
C[C@@H]1C(c2ccc(F)cc2)=NN(c2ccc(Br)cc2)[C@H]1C(=O)N1CCOC1=O | -54.4% (active)
COc1cccc(NC(=O)Nc2ccc(F)cc2)c1 | -27.3% (inactive)
C=CCNc1scc(-c2ccccc2)[n+]1CC=C | -19.1% (inactive)
CCCc1nc(SCC(=O)Nc2ccc(S(=O)(=O)N(C)C)cc2)c2ccccc2n1 | -11.4% (inactive)
CC(=O)N[C@H]1[C@H]([C@H](O)[C@H](O)CO)OC(C(=O)O)=C[C@@H]1O | 1.96% (inactive)
CN(N)c1nc(N2CCCC2)nc(N2CCCC2)n1 | 3.61% (inactive)
COCCCn1c(=O)/c(=C/c2ccccc2OC(C)C)s/c1=C(\C#N)C(=O)Nc1ccc(C(=O)O)cc1 | -11.6% (inactive)
Cn1c(CCNS(=O)(=O)c2ccc(F)cc2)nnc1SCc1cccnc1 | 22.3% (inactive)
COc1cc(NC(=O)c2[nH]cnc2C(N)=O)cc(C(=O)Nc2cccc(C(F)(F)F)c2)c1 | -16% (inactive)
Cc1cc(C(=O)O)ccc1[N+](=O)[O-] | -16.6% (inactive)
CCOC(=O)c1cc2cc3ccccc3cc2oc1=O | -12.5% (inactive)
COc1cc(CN2CCC(n3nccc3NC(=O)CCCc3ccccc3)CC2)ccc1O | 0% (inactive)
O=c1oc(/C=C/c2ccccc2)nc2ccccc12 | -0.257% (inactive)
